Data published in PubChem BioAssay (EPA / NIEHS).
“And” between values parts separate entries of the source, which are not always exact repeats. Identical values can stand only once. Inconclusive results are not listed. The source made the active and inactive calls. How the source made its calls: active means hit-call score of the fitted dose curve at least 0.9, where 1 is the maximum; inconclusive means response in the unintended direction; inactive means score below 0.9.

target: Cellular tumor antigen p53 (Homo sapiens) (UniProt P04637); assay: TOX21_p53_BLA_p3_ratio: Tox21 HCT-116 p53 Agonism Beta-lactamase Assay, Ratio, Phase 3 (AID 2283596)
Method in brief: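 Cells were seeded at 4000/well, rested 5 h at 37C, then dosed with DMSO compound solutions (217-fold dilution) for 16 h. CCF4-AM substrate was loaded for 2 h at room temperature, and the 460/530 nm emission ratio was fitted for gain of signal versus DMSO.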

Chain of Cellular tumor antigen p53 (Homo sapiens) (P04637 whole entry, looked up): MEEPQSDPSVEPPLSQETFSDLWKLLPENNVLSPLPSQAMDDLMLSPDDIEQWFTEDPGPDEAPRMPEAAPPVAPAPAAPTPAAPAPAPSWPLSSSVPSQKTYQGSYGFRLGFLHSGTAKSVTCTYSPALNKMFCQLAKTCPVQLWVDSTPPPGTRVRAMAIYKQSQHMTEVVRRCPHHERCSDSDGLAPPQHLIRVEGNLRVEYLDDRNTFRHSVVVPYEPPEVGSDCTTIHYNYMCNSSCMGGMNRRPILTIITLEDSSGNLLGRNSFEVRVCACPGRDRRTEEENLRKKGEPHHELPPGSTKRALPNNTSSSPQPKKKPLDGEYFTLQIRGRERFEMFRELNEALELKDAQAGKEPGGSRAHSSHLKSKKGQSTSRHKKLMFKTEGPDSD

SMILES | outcome | AC50
CN(C)C(=N)N=C(N)N | inactive | 
O=C(O)c1cccc(C(F)(F)F)c1 | inactive | 
CN(C)CCOCCN(C)C | inactive | 
O=Nc1ccc(Nc2ccccc2)cc1 |  | 77.1 µM (active) and 61.3 µM (active)
CCCCCCCCCCCCCC(=O)O | inactive | 
CC(C)(C#N)c1cc(Cn2cncn2)cc(C(C)(C)C#N)c1 | inactive | 
CN(CCOc1ccc(CC2SC(=O)NC2=O)cc1)c1ccccn1 (centres undefined) | inactive | 
C#C[C@]1(O)CC[C@H]2[C@@H]3CCC4=Cc5oncc5C[C@]4(C)[C@H]3CC[C@@]21C | inactive | 
CC(=O)Nc1ccc(CC(=O)O)cc1 | inactive | 
O=C(O)c1cccc([N+](=O)[O-])c1 | inactive | 
CCCCCC(CO)CCC (centres undefined) | inactive | 
CC(C)C(C)(C)C(C)(C)C(C)(C)S | inactive | 
O=C(O)C[C@H](O)C[C@H](O)/C=C/c1c(C2CC2)nc2ccccc2c1-c1ccc(F)cc1 | inactive | 
NNc1nc(-c2ccc(N)cc2)cs1 | inactive | 
O=c1[nH]c(=O)n([C@H]2CCCO2)cc1F | inactive | 
C=CC[N+](C)(C)CC=C | inactive | 
NCCCCCCN | inactive | 
CCCCCCCCCOC(C)=O | inactive | 
O=C1CCc2ccccc2O1 | inactive | 

SMILES | outcome | AC50
O=C(O)CN(CCN(CC(=O)O)CC(=O)O)CCN(CC(=O)O)CC(=O)O | inactive | 
C=C(C)C(=O)O | inactive | 
O=C(O)c1ccc(C(=O)O)cc1 | inactive | 
O=C(O)c1snc(Cl)c1Cl | inactive | 
COC(=O)Cc1cccc2ccccc12 | inactive | 
CN(C)CCCN | inactive | 
CCCCCCCCCCCCCCCC(=O)O | inactive | 
CC(=O)O[C@]1(C(C)=O)CC[C@H]2[C@@H]3C[C@H](C)C4=CC(=O)CC[C@]4(C)[C@H]3CC[C@@]21C | inactive | 
CNC(=O)Oc1ccc2c(c1)[C@]1(C)CCN(C)[C@@H]1N2C | inactive | 
CC1=CCC(O)(C(C)C)CC1 (centres undefined) | inactive | 
NCCOCCO | inactive | 
Nc1cc(Cl)c(O)c(Cl)c1 | inactive | 
O=C(O)Cc1cccc2ccccc12 | inactive | 
O=c1[nH]nnc2ccccc12 | inactive | 
O=C(O)CCSCCC(=O)O | inactive | 
NC(=O)NC1NC(=O)NC1=O (centres undefined) | inactive | 
c1ccc2[nH]ccc2c1 | inactive | 
O=C1C(c2[nH]c3ccc(S(=O)(=O)O)cc3c2O)=Nc2ccc(S(=O)(=O)O)cc21 | inactive | 
CCN(CC)c1ccc2c(-c3ccccc3C(=O)O)c3ccc(=[N+](CC)CC)cc-3oc2c1 | inactive | 

test system: not listed separately; assay: TOX21_p53_BLA_p4_viability: Viability Assessment in the Tox21 HCT-116 p53 Agonism Beta-lactamase Assay, Phase 4 (AID 2283597);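 further: hits lower the luminescence signal meaning cytotoxicity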
Method in brief: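 Readout: ATP luminescence (CellTiter-Glo), measured 30 min after reagent addition at RT. The reagent followed a 2 h CCF4-AM incubation, and the cells had been exposed to compound for 16 h at 37C.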

SMILES | outcome | AC50
CN(C)C(=N)N=C(N)N | inactive | 
O=C(O)c1cccc(C(F)(F)F)c1 | inactive | 
CN(C)CCOCCN(C)C | inactive | 
O=Nc1ccc(Nc2ccccc2)cc1 |  | 85.3 µM (active) and 75.2 µM (active)
CCCCCCCCCCCCCC(=O)O | inactive | 
CC(C)(C#N)c1cc(Cn2cncn2)cc(C(C)(C)C#N)c1 | inactive | 
CN(CCOc1ccc(CC2SC(=O)NC2=O)cc1)c1ccccn1 (centres undefined) | inactive | 
C#C[C@]1(O)CC[C@H]2[C@@H]3CCC4=Cc5oncc5C[C@]4(C)[C@H]3CC[C@@]21C | inactive | 
CC(=O)Nc1ccc(CC(=O)O)cc1 | inactive | 
O=C(O)c1cccc([N+](=O)[O-])c1 | inactive | 
CCCCCC(CO)CCC (centres undefined) | inactive | 
CC(C)C(C)(C)C(C)(C)C(C)(C)S | inactive | 
O=C(O)C[C@H](O)C[C@H](O)/C=C/c1c(C2CC2)nc2ccccc2c1-c1ccc(F)cc1 | inactive | 
NNc1nc(-c2ccc(N)cc2)cs1 | inactive | 
O=c1[nH]c(=O)n([C@H]2CCCO2)cc1F | inactive | 
C=CC[N+](C)(C)CC=C | inactive | 
NCCCCCCN | inactive | 
CCCCCCCCCOC(C)=O | inactive | 
O=C1CCc2ccccc2O1 | inactive | 

SMILES | outcome | AC50
O=C(O)CN(CCN(CC(=O)O)CC(=O)O)CCN(CC(=O)O)CC(=O)O | inactive | 
C=C(C)C(=O)O | inactive | 
O=C(O)c1ccc(C(=O)O)cc1 | inactive | 
O=C(O)c1snc(Cl)c1Cl | inactive | 
COC(=O)Cc1cccc2ccccc12 | inactive | 
CN(C)CCCN | inactive | 
CCCCCCCCCCCCCCCC(=O)O | inactive | 
CC(=O)O[C@]1(C(C)=O)CC[C@H]2[C@@H]3C[C@H](C)C4=CC(=O)CC[C@]4(C)[C@H]3CC[C@@]21C | inactive | 
CNC(=O)Oc1ccc2c(c1)[C@]1(C)CCN(C)[C@@H]1N2C | inactive | 
CC1=CCC(O)(C(C)C)CC1 (centres undefined) | inactive | 
NCCOCCO | inactive | 
Nc1cc(Cl)c(O)c(Cl)c1 | inactive | 
O=C(O)Cc1cccc2ccccc12 | inactive | 
O=c1[nH]nnc2ccccc12 | inactive | 
O=C(O)CCSCCC(=O)O | inactive | 
NC(=O)NC1NC(=O)NC1=O (centres undefined) | inactive | 
c1ccc2[nH]ccc2c1 | inactive | 
O=C1C(c2[nH]c3ccc(S(=O)(=O)O)cc3c2O)=Nc2ccc(S(=O)(=O)O)cc21 | inactive | 
CCN(CC)c1ccc2c(-c3ccccc3C(=O)O)c3ccc(=[N+](CC)CC)cc-3oc2c1 | inactive | 

target: Cellular tumor antigen p53 (Homo sapiens) (UniProt P04637); assay: TOX21_p53_BLA_p5_ratio: Tox21 HCT-116 p53 Agonism Beta-lactamase Assay, Ratio, Phase 5 (AID 2283599)
Method in brief: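 HCT-116 cells carrying a p53-inducible beta-lactamase reporter were seeded at 4000 cells/well and dosed after 5 h with compound in DMSO (217-fold dilution). After 16 h at 37C, CCF4-AM substrate was added for 2 h, and the 460/530 nm emission ratio was scored as gain-of-signal versus DMSO.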

SMILES | outcome | AC50
CN(C)C(=N)N=C(N)N | inactive | 
O=C(O)c1cccc(C(F)(F)F)c1 | inactive | 
CN(C)CCOCCN(C)C | inactive | 
O=Nc1ccc(Nc2ccccc2)cc1 |  | 77.5 µM (active) and 46.3 µM (active)
CCCCCCCCCCCCCC(=O)O | inactive | 
CC(C)(C#N)c1cc(Cn2cncn2)cc(C(C)(C)C#N)c1 | inactive | 
CN(CCOc1ccc(CC2SC(=O)NC2=O)cc1)c1ccccn1 (centres undefined) | inactive | 
C#C[C@]1(O)CC[C@H]2[C@@H]3CCC4=Cc5oncc5C[C@]4(C)[C@H]3CC[C@@]21C | inactive | 
CC(=O)Nc1ccc(CC(=O)O)cc1 | inactive | 
O=C(O)c1cccc([N+](=O)[O-])c1 | inactive | 
CCCCCC(CO)CCC (centres undefined) | inactive | 
CC(C)C(C)(C)C(C)(C)C(C)(C)S | inactive | 
O=C(O)C[C@H](O)C[C@H](O)/C=C/c1c(C2CC2)nc2ccccc2c1-c1ccc(F)cc1 | inactive | 
NNc1nc(-c2ccc(N)cc2)cs1 | inactive | 
O=c1[nH]c(=O)n([C@H]2CCCO2)cc1F | inactive | 
C=CC[N+](C)(C)CC=C | inactive | 
NCCCCCCN | inactive | 
CCCCCCCCCOC(C)=O | inactive | 
O=C1CCc2ccccc2O1 | inactive | 

SMILES | outcome | AC50
O=C(O)CN(CCN(CC(=O)O)CC(=O)O)CCN(CC(=O)O)CC(=O)O | inactive | 
C=C(C)C(=O)O | inactive | 
O=C(O)c1ccc(C(=O)O)cc1 | inactive | 
O=C(O)c1snc(Cl)c1Cl | inactive | 
COC(=O)Cc1cccc2ccccc12 | inactive | 
CN(C)CCCN | inactive | 
CCCCCCCCCCCCCCCC(=O)O | inactive | 
CC(=O)O[C@]1(C(C)=O)CC[C@H]2[C@@H]3C[C@H](C)C4=CC(=O)CC[C@]4(C)[C@H]3CC[C@@]21C | inactive | 
CNC(=O)Oc1ccc2c(c1)[C@]1(C)CCN(C)[C@@H]1N2C | inactive | 
CC1=CCC(O)(C(C)C)CC1 (centres undefined) | inactive | 
NCCOCCO | inactive | 
Nc1cc(Cl)c(O)c(Cl)c1 | inactive | 
O=C(O)Cc1cccc2ccccc12 | inactive | 
O=c1[nH]nnc2ccccc12 | inactive | 
O=C(O)CCSCCC(=O)O | inactive | 
NC(=O)NC1NC(=O)NC1=O (centres undefined) | inactive | 
c1ccc2[nH]ccc2c1 | inactive | 
O=C1C(c2[nH]c3ccc(S(=O)(=O)O)cc3c2O)=Nc2ccc(S(=O)(=O)O)cc21 | inactive | 
CCN(CC)c1ccc2c(-c3ccccc3C(=O)O)c3ccc(=[N+](CC)CC)cc-3oc2c1 | inactive | 
